Measurements: PubChem BioAssay (NCATS)
Inconclusive results are not listed. Calls of active or inactive are those of the source. Calls follow the shape of the dose curve; as a rule, active = well fitted inhibition curve with a large enough effect; inconclusive = small, poorly fitted or top-dose-only effect; inactive = flat fitted curve, though single readings scatter.

What follows are compounds tested on CP252 (assay: qHTS profiling for inhibitors of Plasmodium falciparum proliferation (AID 504749; also: nearly all actives have a fitted effect of over 60% in size;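 as to activity, negative = inhibition: 0% = DMSO vehicle and full inhibition = artemisinin control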)). Conditions: P. falciparum in erythrocytes, SYBR Green DNA, 72 h; series mostly up to 28.7 µM; activity, negative = inhibition: at the top concentration.
In short: (§1)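 P. falciparum-infected erythrocytes (0.3% parasitemia, 2.5% hematocrit final) were exposed to compounds for 72 h at 37 C in 5% CO2, then lysed with SYBR Green buffer overnight at room temperature; parasite DNA fluorescence was normalized to artemisinin and DMSO controls.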
Potency is read from the fitted curve at half-maximal effect.

| Structure (SMILES) | activity, negative = inhibition | Potency |
| --- | --- | --- |
| C[C@H](N)Cc1ccccc1 | 5.21% (inactive) |  |
| C[C@]12C=CC(=O)C=C1CC[C@@H]1C2CC[C@]2(C)OC(=O)CCC12 (some centres undefined) | 0.608% (inactive) |  |
| OCC(O)[C@H]1O[C@@H]2O[C@H](C(Cl)(Cl)Cl)O[C@@H]2[C@H]1O (some centres undefined) | 1.3% (inactive) |  |
| CC1(C)[C@@H](C=C(Cl)Cl)[C@@H]1C(=O)OCc1c(F)c(F)cc(F)c1F | -1.85% (inactive) |  |
| CC1(C)S[C@@H]2[C@H](N)C(=O)N2C1C(=O)O (some centres undefined) | 8.57% [at 12.8 µM] (inactive) |  |
| C=C1Nc2ccccc2C(=O)N1c1ccccc1C | 0.347% (inactive) |  |
| CC1OC(O[C@H]2C[C@@H](O)[C@]3(CO)[C@@H]4C(CC[C@]3(O)C2)[C@@]2(O)CC[C@H](C3=CC(=O)OC3)[C@@]2(C)C[C@H]4O)C(O)C(O)C1O (some centres undefined) | -1.39% (inactive) |  |
| O=[N+]([O-])OC1CO[C@H]2C(O[N+](=O)[O-])COC12 (some centres undefined) | 4.62% (inactive) |  |
| CCOC(=O)/C=C(C)/C=C/CC(C)CCCC(C)C (centres undefined) | 10.7% (inactive) |  |
| [S]=[Sb][S][Sb]=[S] | -2.55% (inactive) |  |
| CN1C2CCC1C(C(=O)O)C(OC(=O)c1ccccc1)C2 (centres undefined) | 3.18% (inactive) |  |
| C[C@@H]1CC[C@H]2[C@@H](C)C(=O)O[C@@H]3OC4(C)CC[C@@H]1C32OO4 (some centres undefined) |  | 10 nM (active) |
| Cc1ccc2c(c1)[C@@H]1CN(C)CC[C@H]1N2 | -10.5% (inactive) |  |
| Nc1nc(O)c(-c2ccccc2)o1 | 1.81% (inactive) |  |
| C=CC[N+]1(C)CCC23c4c5ccc(O)c4O[C@H]2C(=O)CC[C@@]3(O)C1C5 (some centres undefined) | 6.42% (inactive) |  |
| OC[C@@H](O)[C@H]1O[C@@H]2OC(C(Cl)(Cl)Cl)O[C@H]2[C@H]1O (some centres undefined) | 2.38% (inactive) |  |
| CCCCCCC(=O)O[C@H]1CC[C@H]2[C@@H]3CCC4CC(=O)C=C(C)[C@]4(C)[C@H]3CC[C@]12C (some centres undefined) | 4.44% (inactive) |  |
| Cc1cc(C)cc(C(=O)OC2CC3CCC(C2)N3C)c1 (centres undefined) | -2.14% (inactive) |  |
| CCCN1CCCC2Cc3nc(N)ncc3CC21 (centres undefined) | 6.28% (inactive) |  |
| COc1ccc2c3c1O[C@H]1[C@@H](O)C=C[C@H]4C(C2)NCCC341 (some centres undefined) | 0.0879% (inactive) |  |
| CCCCCC(O)C1C(=O)OC(C)C(O)\C=C/C=C\C=C/C=C\C=C(\C)C(O)C(O)C(O)CC(O)CC(O)CC(O)CC(O)CC1O (centres undefined) | 1.08% (inactive) |  |
| CCCCCc1cc(O)c2c(c1)OC(C)(C)C1CC=C(C)CC21 (centres undefined) |  | 3160 nM (active) |

What follows are compounds tested on CP256 in the same assay as above. Conditions: P. falciparum in erythrocytes, SYBR Green DNA, 72 h; series mostly up to 28.7 µM; activity, negative = inhibition: at the top concentration.
In short: as §1

| Structure (SMILES) | activity, negative = inhibition | Potency |
| --- | --- | --- |
| C[C@H](N)Cc1ccccc1 | 3.18% (inactive) |  |
| C[C@]12C=CC(=O)C=C1CC[C@@H]1C2CC[C@]2(C)OC(=O)CCC12 (some centres undefined) | 1.97% (inactive) |  |
| OCC(O)[C@H]1O[C@@H]2O[C@H](C(Cl)(Cl)Cl)O[C@@H]2[C@H]1O (some centres undefined) | 3.91% (inactive) |  |
| CC1(C)[C@@H](C=C(Cl)Cl)[C@@H]1C(=O)OCc1c(F)c(F)cc(F)c1F | 1.36% (inactive) |  |
| CC1(C)S[C@@H]2[C@H](N)C(=O)N2C1C(=O)O (some centres undefined) | 1.77% [at 12.8 µM] (inactive) |  |
| C=C1Nc2ccccc2C(=O)N1c1ccccc1C | -2.19% (inactive) |  |
| CC1OC(O[C@H]2C[C@@H](O)[C@]3(CO)[C@@H]4C(CC[C@]3(O)C2)[C@@]2(O)CC[C@H](C3=CC(=O)OC3)[C@@]2(C)C[C@H]4O)C(O)C(O)C1O (some centres undefined) | 0.0878% (inactive) |  |
| O=[N+]([O-])OC1CO[C@H]2C(O[N+](=O)[O-])COC12 (some centres undefined) | 5.92% (inactive) |  |
| CCOC(=O)/C=C(C)/C=C/CC(C)CCCC(C)C (centres undefined) | -1.19% (inactive) |  |
| [S]=[Sb][S][Sb]=[S] | -2.34% (inactive) |  |
| CN1C2CCC1C(C(=O)O)C(OC(=O)c1ccccc1)C2 (centres undefined) | 2.46% (inactive) |  |
| C[C@@H]1CC[C@H]2[C@@H](C)C(=O)O[C@@H]3OC4(C)CC[C@@H]1C32OO4 (some centres undefined) |  | 10 nM (active) |
| Cc1ccc2c(c1)[C@@H]1CN(C)CC[C@H]1N2 | 4.94% (inactive) |  |
| Nc1nc(O)c(-c2ccccc2)o1 | 2.15% (inactive) |  |
| C=CC[N+]1(C)CCC23c4c5ccc(O)c4O[C@H]2C(=O)CC[C@@]3(O)C1C5 (some centres undefined) | 10.1% (inactive) |  |
| OC[C@@H](O)[C@H]1O[C@@H]2OC(C(Cl)(Cl)Cl)O[C@H]2[C@H]1O (some centres undefined) | 4.72% (inactive) |  |
| CCCCCCC(=O)O[C@H]1CC[C@H]2[C@@H]3CCC4CC(=O)C=C(C)[C@]4(C)[C@H]3CC[C@]12C (some centres undefined) | -6.66% (inactive) |  |
| Cc1cc(C)cc(C(=O)OC2CC3CCC(C2)N3C)c1 (centres undefined) | -6.9% (inactive) |  |
| CCCN1CCCC2Cc3nc(N)ncc3CC21 (centres undefined) | 8.75% (inactive) |  |
| COc1ccc2c3c1O[C@H]1[C@@H](O)C=C[C@H]4C(C2)NCCC341 (some centres undefined) | 4.25% (inactive) |  |
| CCCCCC(O)C1C(=O)OC(C)C(O)\C=C/C=C\C=C/C=C\C=C(\C)C(O)C(O)C(O)CC(O)CC(O)CC(O)CC(O)CC1O (centres undefined) | 6.93% (inactive) |  |
| CCCCCc1cc(O)c2c(c1)OC(C)(C)C1CC=C(C)CC21 (centres undefined) |  | 11200 nM (active) |
